This is an account of results in PubChem BioAssay (EPA / NIEHS).

Results filed as inconclusive are left out. Calls of active or inactive are those of the source. Rule for the calls, unless noted: active = hit-call score of the fitted dose curve at least 0.9, where 1 is the maximum; inactive = score below 0.9.

As usually defined, the AC50 is the concentration giving half of the maximal activity seen.

A short description of assay [1]: CCTE_Harrill_HTTr_Viability_DMEM_6hr: (Pilot) CCTE's 6-hour Cell Viability Assessment for the High-Throughput Transcriptomics (HTTr) Platform, in MCF-7 cells cultured in DMEM + 10% fetal bovine serum, Harrill Lab (AID 2283973). The method in brief:
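MCF-7 cells in DMEM + 10% FBS, eight-point dilution series, 6 h exposure. Membrane integrity by propidium iodide exclusion with high-content imaging; bidirectional fit versus DMSO.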

Assay [2] in a line: CCTE_Harrill_HTTr_Viability_DMEM_12hr: (Pilot) CCTE's 12-hour Cell Viability Assessment for the High-Throughput Transcriptomics (HTTr) Platform, in MCF-7 cells cultured in DMEM + 10% fetal bovine serum, Harrill Lab (AID 2283974). An excerpt: This is a cell-based assay that evaluates cell viability using high content imaging to evaluate membrane integrity using propidium iodide dye exclusion in a 384 well format.One of seven assay components measured from the CCTE_Harrill_HTTr_Viability assay. This was part of a pilot experiment. This is a cell-based assay that evaluates cell viability in MCF-7 cells cultured in DMEM + 10% fetal bovine serum. High content imaging is used to evaluate membrane integrity using propidium iodide dye exclusion. Measurements are taken at 12 hours after chemical dosing in 384-well format.The assay component endpoint CCTE_Harrill_HTTr_Viability_DMEM_12hr was analyzed with bidirectional fitting relation to DMSO as the negative control and baseline of activity. Using a type of viability reporter to understand changes in cytotoxicity, gain-of-signal activity can be used to evaluate membrane integrity using propidium iodide dye exclusion. To generalize the intended target to other relatable targets, this assay endpoint is annotated to cell cycle, where the subfamily is cytotoxicity.
(§1) Chemicals were tested in MCF7 cells in an eight point dilution series with a twelve hour exposure duration.

Assay [3] can be described thus: CCTE_Harrill_HTTr_Viability_DMEM_24hr: (Pilot) CCTE's 24-hour Cell Viability Assessment for the High-Throughput Transcriptomics (HTTr) Platform, in MCF-7 cells cultured in DMEM + 10% fetal bovine serum, Harrill Lab (AID 2283975). The method in brief: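 MCF-7 cells in DMEM with 10% FBS exposed for 24 hours to an eight-point dilution series. Membrane integrity by propidium iodide exclusion with high content imaging; bidirectional fit against DMSO.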

The nature of assay [4]: CCTE_Harrill_HTTr_Viability_PRF_DMEM_6hr: (Pilot) CCTE's 6-hour Cell Viability Assessment for the High-Throughput Transcriptomics (HTTr) Platform, in MCF-7 cells cultured phenol red-free DMEM + 10% charcoal-stripped fetal bovine serum, Harrill Lab (AID 2283976). The method in brief: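 MCF-7 cells in phenol red-free DMEM with 10% charcoal-stripped FBS exposed 6 hours to an eight-point dilution series. Propidium iodide exclusion imaged; curves fitted bidirectionally against DMSO.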

Assay [5] can be described thus: CCTE_Harrill_HTTr_Viability_PRF_DMEM_12hr: (Pilot) CCTE's 12-hour Cell Viability Assessment for the High-Throughput Transcriptomics (HTTr) Platform, in MCF-7 cells cultured in phenol red-free DMEM + 10% charcoal-stripped fetal bovine serum, Harrill Lab (AID 2283977).
Excerpt: This is a cell-based assay that evaluates cell viability using high content imaging to evaluate membrane integrity using propidium iodide dye exclusion in a 384 well format.One of seven assay components measured from the CCTE_Harrill_HTTr_Viability assay. This was part of a pilot experiment. This is a cell-based assay that evaluates cell viability in MCF-7 cells cultured in phenol red-free DMEM + 10% charcoal-stripped fetal bovine serum. High content imaging is used to evaluate membrane integrity using propidium iodide dye exclusion. Measurements are taken at 12 hours after chemical dosing in 384-well format.The assay component endpoint CCTE_Harrill_HTTr_Viability_PRF_DMEM_12hr was analyzed with bidirectional fitting relation to DMSO as the negative control and baseline of activity. Using a type of viability reporter to understand changes in cytotoxicity, gain-of-signal activity can be used to evaluate membrane integrity using propidium iodide dye exclusion. To generalize the intended target to other relatable targets, this assay endpoint is annotated to cell cycle, where the subfamily is cytotoxicity.
as §1

Assay [6] in a line: CCTE_Harrill_HTTr_Viability_PRF_DMEM_24hr: (Pilot) CCTE's 24-hour Cell Viability Assessment for the High-Throughput Transcriptomics (HTTr) Platform, in MCF-7 cells cultured in phenol red-free DMEM + 10% charcoal-stripped fetal bovine serum, Harrill Lab (AID 2283980). The method in brief: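 MCF-7 cells in phenol red-free DMEM with 10% charcoal-stripped FBS, eight-point dilution series, 24 h exposure. Membrane integrity by propidium iodide exclusion with high content imaging; bidirectional fit vs DMSO.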

Assay [7] in a line: TOX21_TRB_BLA_Antagonist_Followup_viability: Viability Assessment in the Tox21 Thyroid Hormone Receptor beta Antagonism Beta-lactamase (BLA) Follow-Up Assay (AID 2283961; active = hit-call score of the fitted dose curve at least 0.9, where 1 is the maximum). The method in brief:
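In the same wells as the reporter read, cell health was gauged by CellTiter-Glo ATP luminescence, with signal loss indicating reduced viability. Cells had been exposed to test compounds for 18 h.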

Another assay has as its target THRB (gene 7068) (UniProt P10828). Description: TOX21_TRB_COA_Antagonist_Followup_ratio: Tox21 Thyroid Hormone Receptor beta Antagonism through Coactivator Recruitment Follow-Up Assay, Ratio (AID 2283967; active = hit-call score of the fitted dose curve at least 0.9, where 1 is the maximum). The text has this:
TOX21_TRb_COA_Antagonist_Followup is a secondary assay for specificity for the TOX21_TR_GH3_LUC_Agonist assay. The LanthaScreen TR-FRET TR coactivator assay kits were used to determine TR activity in a cell-free functional assay. A time-resolved fluorescence resonance energy transfer (TR-FRET) signal was indicative of coactivator (SRC-2) recruitment.TOX21_TRB_COA_Antagonist_Followup_ratio is assay component calculated in the TOX21_TRB_COA_Antagonist_Followup assay. The TR-FRET ratio of acceptor emission (ch2) to donor emission (ch1) is indicative of the resonance energy transfer to the fluorescein tag on the coactivator peptide following recruitment to the receptor.Data from the assay component TOX21_TRB_COA_Antagonist_Followup_ratio was analyzed into 1 assay endpoint. This assay endpoint, TOX21_TRB_COA_Antagonist_Followup_ratio, was analyzed in the positive analysis fitting direction relative to DMSO as the negative control and baseline of activity. Using a type of inducible reporter, loss-of-signal activity can be used to understand changes in the reporter gene as they relate to the gene THRB. Furthermore, this assay endpoint can be referred to as a primary readout, because this assay has produced multiple assay endpoints and this ratio serves a reporter gene function to understand target activity. To generalize the intended target to other relatable targets, this assay endpoint is annotated to the nuclear receptor intended target family, where the subfamily is non-steroidal.
Cell Media Required: Growth (90% DMEM/F-12, 10% Fetal Bovine Calf Serum, 100U/ml Penicillin, 100 ug/ml Streptomycin), Assay (10ng/mL sodium selenite, 10 ug/mL humanapo-transferrin, 10 uM ethanolamine, 10 ug/mL insulin, 500 ug/mL bovine serum albumin (BSA))Assay Protocol: 4 uL mixture of the receptor LBDs expressed as glutathione S-transferase (GST) fusion proteins (2.5 nM for TRa and 5.0 nM for TRb) and BSA (0.10%; Sigma-Aldrich) were incubated with 23 nL of control or test compound. A time-resolved fluorescence resonance energy transfer(TR-FRET) signal was indicative of coactivator recruitment using a 2 uL mixture of fluoresce in-labeled SRC-2 peptide (200 nM) and terbium-labeled anti-GST antibody (2nM), which transferred resonance energy to the fluorescein tag on the coactivator peptide following recruitment to the receptor. Fluorescence emission ratios (520:495 nm) were collected by an Envision plate reader (excitation at 340 nm and emissions at 495 and 520 nm), and the measured values were normalized to 0% activity using DMSO-only wells and 100 activity using T3 control wells.

Assay [8] concerns the target Retinoic acid receptor RXR-alpha (Homo sapiens) (UniProt P19793). Description: TOX21_TR_RXR_BLA_Antagonist_Followup_ratio: Tox21 Thyroid Hormone Receptor beta Retinoid X Receptor alpha (RXRa) Antagonism Beta-lactamase (BLA) Follow-Up Assay, Ratio (AID 2283972; active = hit-call score of the fitted dose curve at least 0.9, where 1 is the maximum). The method in brief:
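Compounds were tested in triplicate at 11 concentrations on RXRa-bla HEK293T cells for 16 h. Substrate cleavage ratio, normalized to DMSO, gave the endpoint.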

Assay [9] can be described thus: TOX21_TR_RXR_BLA_Antagonist_Followup_viability: Viability Assessment in the Tox21 Thyroid Hormone Receptor beta Retinoid X Receptor alpha (RXRa) Antagonism Beta-lactamase (BLA) Follow-Up Assay (AID 2283979; active = hit-call score of the fitted dose curve at least 0.9, where 1 is the maximum). The method in brief: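 RXRa-bla HEK293T cells (2,500/well, phenol red-free DMEM, 2% charcoal-stripped FBS) were attached 5 h, then exposed to compounds at 11 concentrations in triplicate for 16 h at 37C. Viability measured by CellTiter-Glo ATP luminescence, bidirectional fitting versus DMSO.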

Sequence of THRB (gene 7068) (P10828 whole entry, looked up): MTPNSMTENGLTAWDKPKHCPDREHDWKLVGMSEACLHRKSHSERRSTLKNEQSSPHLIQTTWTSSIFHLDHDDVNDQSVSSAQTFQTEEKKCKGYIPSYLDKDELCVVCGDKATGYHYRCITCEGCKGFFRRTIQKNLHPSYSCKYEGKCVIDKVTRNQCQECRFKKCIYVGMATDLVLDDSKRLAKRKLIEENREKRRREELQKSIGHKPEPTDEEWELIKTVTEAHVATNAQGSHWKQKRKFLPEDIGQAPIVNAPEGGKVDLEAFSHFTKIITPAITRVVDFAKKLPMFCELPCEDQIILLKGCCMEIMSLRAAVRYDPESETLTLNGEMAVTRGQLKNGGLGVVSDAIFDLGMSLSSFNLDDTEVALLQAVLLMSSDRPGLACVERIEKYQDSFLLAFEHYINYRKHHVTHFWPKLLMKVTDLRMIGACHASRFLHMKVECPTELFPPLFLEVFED
Sequence of Retinoic acid receptor RXR-alpha (Homo sapiens) (P19793 whole entry, looked up): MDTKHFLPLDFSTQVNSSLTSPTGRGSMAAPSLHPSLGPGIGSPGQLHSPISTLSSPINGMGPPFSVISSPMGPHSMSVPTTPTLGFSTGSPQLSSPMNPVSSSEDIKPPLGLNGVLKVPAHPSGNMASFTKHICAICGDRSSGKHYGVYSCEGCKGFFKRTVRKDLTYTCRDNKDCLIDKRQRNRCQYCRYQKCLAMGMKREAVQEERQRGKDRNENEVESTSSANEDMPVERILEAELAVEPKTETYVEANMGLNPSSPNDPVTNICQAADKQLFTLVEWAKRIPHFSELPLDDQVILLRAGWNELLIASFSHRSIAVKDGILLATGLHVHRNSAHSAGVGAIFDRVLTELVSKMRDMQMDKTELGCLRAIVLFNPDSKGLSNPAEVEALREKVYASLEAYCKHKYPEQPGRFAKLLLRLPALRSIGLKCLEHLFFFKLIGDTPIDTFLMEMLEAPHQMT

Consider `CCCC1COC(Cn2cncn2)(c2ccc(Cl)cc2Cl)O1` (configuration not stated), for which the outcome in assay [1], in assay [2], in assay [3], in [4], in [5] and in assay [6] was inactive.

For the compound `CCCCNC(=O)n1c(NC(=O)OC)nc2ccccc21`, the outcome (in assay [7]; in the assay with THRB (gene 7068); in assay [8]; in assay [9]) was inactive.

For `CC(C)(C)c1ccc(CSc2cnn(C(C)(C)C)c(=O)c2Cl)cc1`, the outcome in [7] and in [9] was inactive.

Turning to `CN(C)C(=S)SSC(=S)N(C)C`, the compound was called inactive (in assay [7]; with THRB (gene 7068); in assay [1]; in assay [2]; in assay [4]; in assay [5]). Besides, in assay [9], the outcome was inactive. The figures for the AC50 in assay [3] and in assay [6] were 54.6 µM (active) and 46.7 µM (active), respectively.

Take `CCNc1nc(Cl)nc(NC(C)C)n1`: the result in [1], in assay [2], in assay [3], in [4], in assay [5] and in [6] was inactive.

Consider `CCNc1nc(Cl)nc(NCC)n1`, for which the outcome in assay [1], in assay [2], in assay [3], in assay [4], in assay [5] and in assay [6] was inactive.

For the compound `CCc1nn(C)c(C(=O)NCc2ccc(C(C)(C)C)cc2)c1Cl`, the results for the AC50 in assay [7] and in assay [9] were 4.69 µM (active) and 7.74 µM (active), respectively. The outcome (in the assay with THRB (gene 7068); in assay [8]) was inactive.

On to `C=CC1(C)OC(=O)N(c2cc(Cl)cc(Cl)c2)C1=O` (configuration not stated), for which the outcome in [1], in assay [2], in assay [3], in assay [4], in [5] and in assay [6] was inactive.

With `CO/C=C(/C(=O)OC)c1ccccc1Oc1cc(Oc2ccccc2C#N)ncn1`, the AC50 in assay [7] is 38.1 µM (active). Moreover, the outcome (with THRB (gene 7068); in assay [8]; in assay [9]) was inactive.

On to `COC(=O)N(OC)c1ccccc1COc1ccn(-c2ccc(Cl)cc2)n1`, for which the AC50 was 14.9 µM (active) in assay [7], 38.3 µM (active) in assay [8] and 7.9 µM (active) in assay [9]. The outcome (in the assay with THRB (gene 7068); in assay [1]; in assay [2]; in assay [3]; in assay [4]; in [5]) was inactive. The outcome in assay [6] was inactive.
